Inconclusive results are not listed. Activity calls are given as the source filed them.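 The calls were made as follows, unless noted: active = viability increase at or above a cutoff of the median across tested compounds plus 3 SD (cut at about 8.5% in these data, passing the limit was not always enough); inconclusive = some gains above the cutoff, reason not given; inactive = the rest.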
Assays:
[1] = SK-BR-3 cell growth inhibitors, pilot screen, 24 h, human (AID 572;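 active = viability at or below 10% of carrier control in both of two separate runs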;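 also: compound exposure lasted between 18 and 24 h rather than exactly 24 h; 100% = carrier-treated control wells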); conditions: SK-BR-3 viability, CellTiter-Glo luminescence, at 10 µM, stronger effect = lower value
[2] = HUVEC growth inhibition – cell-based, human, primary screen (AID 575;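 active = viability at or below 30% in both replicate assays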;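 also: 100% = median of untreated cell wells with 0.1% DMSO on each plate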); conditions: HUVEC proliferation, CellTiter-Glo luminescence, 72 h; at 10 µM; stronger effect = lower value
[3] = growth inhibitors of H69AR lung tumor, primary screen, human, duplicate replicates (AID 580;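 active = viability at or under a set limit in both replicates, limit being median viability minus 3 SD, cut at about 48% in these data, passing the limit was not always enough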;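 also: 100% = mean luminescence of untreated wells and 0% = no signal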); conditions: H69AR lung tumor cells viability, ATP luminescence, 72 h; at 10 µM; stronger effect = lower value
[4] = reversal of MRP1-mediated doxorubicin resistance, pilot screen, H69AR cells, doxorubicin co-treatment (AID 601;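 active = viability loss from added drug above about 55%, and viability with drug at most 40%, in both replicates, limit read from the data, passing the limit was not always enough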); conditions: CellTiter-Glo, 72 h, at 10 µM; for differential viability (reversal): stronger effect = higher value
[5] = 384-well plate pilot, post-Golgi transport modulator project, inhibition of yeast transport mutant growth (AID 636; in the data active = inhibition above about 31%); conditions: absorbance 615 nm, about 18 h, stronger effect = higher value
[6] = growth suppression of yeast trafficking mutant, preliminary HTS, modulators of trafficking downstream of Golgi apparatus project, 1536-format plate, OD 615 nm (AID 637; in the data active = inhibition above about 30%); conditions: yeast transport mutant growth, absorbance 615 nm, 18 h; stronger effect = higher value
[7] = OD615 S. cerevisiae growth inhibition, permissive medium, pilot counter-assay, permissive growth control for S. cerevisiae lifespan shortening project (AID 705;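 active = growth inhibition above 25% in both replicates, a cutoff set 3 SD above the mean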); conditions: OD615, 24 h, at 10 µM, stronger effect = higher value
[8] = Restrictive medium S. cerevisiae growth inhibition, OD615, pilot screen of yeast lifespan reduction project, restrictive growth control (AID 706;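 active = growth inhibition above a set limit, 3 SD over mean compound inhibition, in both replicates, cut at about 43% in these data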;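 also: modified DeaD lifespan yeast strain shifted to restrictive glucose medium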); conditions: OD615, 48 h, at 10 µM, stronger effect = higher value
[9] = viability gain of MRP-1-high H69AR cells under doxorubicin, pilot screen, MRP-1 activator project, CellTiter-Glo, duplicate (AID 807); conditions: H69AR viability with doxorubicin, CellTiter-Glo luminescence; at 10 µM; stronger effect = higher value;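 also: compound pretreatment 18-22 h then 72 h combined with doxorubicin; 0% = doxorubicin alone and 100% = vehicle without doxorubicin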
[10] = growth suppression of beta-catenin knockout HCT116, pilot screen, human colon tumor cells (AID 823;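 active = cell viability at or below a set limit in both duplicate runs, the limit being the all-compound median minus 4 SD, cut at about 23% in these data, passing the limit was not always enough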;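 also: 0% = wells killed by 20 µM Hyamine and 100% = untreated DMSO cell wells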); conditions: CellTiter-Glo, 60 h, at 10 µM, stronger effect = lower value
[11] = growth suppression of PTEN-deleted HCT116, pilot screen, cell-based, HCT116 clonal line, CellTiter-Glo (AID 824;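 active = viability at or below 27.92% in each of two runs, the all-compound median minus 4 SD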;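 also: 0% = 20 µM Hyamine control and 100% = vehicle cell control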); conditions: 60 h, at 10 µM, stronger effect = lower value
[12] = inhibitors of the yeast RAM network, pilot screen, dse1pr::URA3 reporter, 5-FOA selection (AID 869;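 active = inhibition over a set limit, the all-compound mean plus 3 SD, in both replicate runs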;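 also: 0% = DMSO wells with no growth and 100% = 10 µM 1-NA-PP1 with full growth; RAM network block rescues cells from 5-FOA so hits raise OD615 growth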); conditions: S. cerevisiae dse1pr::URA3 5-FOA growth, OD615, 2 d; at 10 µM; stronger effect = higher value; strain carries analog-sensitive mutant Cbk1 kinase
[13] = RAM signaling pathway blockade in yeast – S. cerevisiae, Pdr1DBD-CYC8 efflux-inhibited sensitized strain, primary screen (AID 1298;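 active = RAM network inhibition above 8.4% in each of two replicates, 3 SD over the compound average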;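 also: 0% = DMSO untreated cells without growth and 100% = 10 µM 1-NA-PP1 full growth; higher means more yeast growth rescued from 5-FOA killing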); conditions: S. cerevisiae cbk1-as DSE1-URA3 strain, 5-FOA growth OD615, 2 d; at 50 µM; stronger effect = higher value
[14] = H69AR cells + 2 uM doxorubicin, measured here: viability with 2 uM doxorubicin, stronger effect = lower value
[15] = H69AR cells, compound alone cytotoxicity

C#CCOC(=O)C1C2C=CC(C2)C1C(=O)O (stereo not given)
81.7%: viability [4, 14]
93.6%: viability [4, 15]
inactive: viability [1] 86% | viability [2] 109% | viability [3] 93.6% | differential viability (reversal) ([4]; H69AR cells + 2 uM doxorubicin) 11.9% | inhibition [5] -6.27% | inhibition [6] 1.45% | growth inhibition [7] 2.87% | growth inhibition [8] -1.21% | viability increase [9] 0.51% | viability [10] 103% | viability [11] 96.8% | inhibition [12] -0.215% | RAM network inhibition [13] 2.5%

O=C(Nc1ccncc1)c1cc2ccccc2o1
91.1%: viability [4, 14]
inactive: viability [1] 113% | viability [2] 101% | viability [3] 105% | differential viability (reversal) ([4]; H69AR cells + 2 uM doxorubicin) 13.8% | inhibition [5] -0.4% | inhibition [6] -0.36% | growth inhibition [7] -10.7% | growth inhibition [8] -6.96% | viability increase [9] -0.51% | viability [10] 95.7% | viability [11] 95.9% | inhibition [12] 1.73% | RAM network inhibition [13] 4.22%
105%: viability [4, 15]

O=C(c1ccc2snnc2c1)N1CCOCC1
102%: viability [4, 15]
88.9%: viability [4, 14]
inactive: viability [1] 101% | viability [2] 90.2% | viability [3] 102% | differential viability (reversal) ([4]; H69AR cells + 2 uM doxorubicin) 12.8% | inhibition [5] -1.73% | inhibition [6] -0.55% | growth inhibition [7] 0.235% | growth inhibition [8] -15.9% | viability increase [9] 0.28% | viability [10] 102% | viability [11] 99.4% | inhibition [12] 1.69% | RAM network inhibition [13] 1.07%

CC1CCN(c2c(NCc3ccc(C(=O)N4c5ccccc5CC4C)cc3)c(=O)c2=O)CC1 (stereo not given)
active: viability [3] 37.2%
inactive: viability [1] 95% | viability [2] 70.5% | differential viability (reversal) ([4]; H69AR cells + 2 uM doxorubicin) -11.5% | inhibition [5] -0.13% | inhibition [6] 2.33% | growth inhibition [7] -17.3% | growth inhibition [8] -17.2% | viability increase [9] -7.24% | viability [10] 72.1% | viability [11] 66.8% | inhibition [12] 2.15% | RAM network inhibition [13] 2.31%
48.7%: viability [4, 14]
37.2%: viability [4, 15]

COc1ccccc1N1CCN(C(=O)C2CCN(S(=O)(=O)c3ccc(F)cc3)CC2)CC1
87.5%: viability [4, 15]
80.8%: viability [4, 14]
inactive: viability [1] 73% | viability [2] 70.8% | viability [3] 87.5% | differential viability (reversal) ([4]; H69AR cells + 2 uM doxorubicin) 6.62% | inhibition [5] -0.27% | inhibition [6] 8.55% | growth inhibition [7] -13.6% | growth inhibition [8] -1.89% | viability increase [9] -0.47% | viability [10] 81.2% | viability [11] 84% | inhibition [12] 1.03% | RAM network inhibition [13] 4.6%

O=C(CN1CCN(Cc2ccccc2)CC1)NCC1COc2ccccc2O1 (stereo not given)
93.2%: viability [4, 15]
86.6%: viability [4, 14]
inactive: viability [1] 108% | viability [2] 110% | viability [3] 93.2% | differential viability (reversal) ([4]; H69AR cells + 2 uM doxorubicin) 6.56% | inhibition [5] -2.53% | inhibition [6] -4.73% | growth inhibition [7] -1.31% | growth inhibition [8] -5.58% | viability increase [9] -1.29% | viability [10] 93.6% | viability [11] 96.9% | inhibition [12] -0.145% | RAM network inhibition [13] 2.61%

CCOC(=O)N1CCN(C(=O)c2cnn(-c3ccccc3)c2NC(=O)c2ccccc2F)CC1
92%: viability [4, 15]
80%: viability [4, 14]
inactive: viability [1] 102% | viability [2] 98.8% | viability [3] 92% | differential viability (reversal) ([4]; H69AR cells + 2 uM doxorubicin) 12% | inhibition [5] -4% | inhibition [6] -0.73% | growth inhibition [7] 0.625% | growth inhibition [8] -2.95% | viability increase [9] -1.55% | viability [10] 99.4% | viability [11] 102% | inhibition [12] -0.065% | RAM network inhibition [13] 1.56%

CC(C)C(CO)NC(=O)CC(=O)NC(CO)C(C)C (stereo not given)
inactive: viability [1] 93% | viability [2] 101% | viability [3] 103% | differential viability (reversal) ([4]; H69AR cells + 2 uM doxorubicin) 21.4% | inhibition [5] -4.8% | inhibition [6] -0.91% | growth inhibition [7] -4.75% | growth inhibition [8] -1.44% | viability increase [9] -0.9% | viability [10] 105% | viability [11] 97.3% | inhibition [12] 2.15% | RAM network inhibition [13] 6.33%
81.4%: viability [4, 14]
103%: viability [4, 15]

O=C(Nc1ncc(Cc2ccccc2)s1)C1CCCO1 (stereo not given)
103%: viability [4, 15]
92.2%: viability [4, 14]
inactive: viability [1] 91.5% | viability [2] 84.3% | viability [3] 103% | differential viability (reversal) ([4]; H69AR cells + 2 uM doxorubicin) 10.9% | inhibition [5] -4.67% | inhibition [6] -9.34% | growth inhibition [7] -14.2% | growth inhibition [8] 3.14% | viability increase [9] 1.91% | viability [10] 103% | viability [11] 103% | inhibition [12] 0.015% | RAM network inhibition [13] -2.16%

O=C(Nc1ccc2c(c1)OCCO2)C1CCN(C(=O)c2ccc(F)cc2)CC1
inactive: viability [1] 90% | viability [2] 94.9% | viability [3] 92.5% | differential viability (reversal) ([4]; H69AR cells + 2 uM doxorubicin) 5.68% | inhibition [5] -4.53% | inhibition [6] -4.55% | growth inhibition [7] -9.55% | growth inhibition [8] -4.03% | viability increase [9] -3.11% | viability [10] 92.3% | viability [11] 93% | inhibition [12] 0.685% | RAM network inhibition [13] 6.28%
92.5%: viability [4, 15]
86.8%: viability [4, 14]

Clc1c(CSc2nc3ccccc3o2)nc2sccn12
inactive: viability [1] 116% | viability [2] 82% | viability [3] 92.9% | differential viability (reversal) ([4]; H69AR cells + 2 uM doxorubicin) 13.2% | inhibition [5] -1.04% | inhibition [6] 2.95% | growth inhibition [7] -13.5% | growth inhibition [8] -9.04% | viability increase [9] -6.43% | viability [10] 77.3% | viability [11] 81% | inhibition [12] -0.115% | RAM network inhibition [13] -0.26%
79.8%: viability [4, 14]
92.9%: viability [4, 15]
